From PubChem BioAssay
Tau ThT inhib – inhibitors of human tau fibril formation, thioflavin T binding; recombinant tau K18 P301L, heparin-induced fibrillization, ThT fluorescence; P10636; Potency, µM (titrated, usually from 57.4 µM), hits mostly inhibitors; hit rate 2.1% among 270,000; AID 1460; note: nearly all actives have a fitted effect of over 55% in size
Target sequence (P10636 561-689 P618L limits assumed): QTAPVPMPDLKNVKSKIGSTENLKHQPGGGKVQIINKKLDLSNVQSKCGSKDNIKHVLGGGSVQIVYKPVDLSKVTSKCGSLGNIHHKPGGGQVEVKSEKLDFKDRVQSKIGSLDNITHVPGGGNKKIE
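Aggregation was driven by heparin (20 uM final) acting on recombinant tau […] bearing P301L in 100 mM sodium acetate pH 7; fibrils were detected with Thioflavin T.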
NPSR antag – neuropeptide S receptor (human) antagonism, cAMP | Q6W5P4 | CHO-NPSR cells, cAMP TR-FRET, antagonist mode | Potency, µM (highest dose often 38.3 µM), actives largely listed as inhibitors | hit rate 1% among 220,000 | AID 1461; note: nearly all actives have a fitted effect of over 50% in size
ALDH1A1 block – inhibitors of human aldehyde dehydrogenase 1A1; hit rate 7.3% among 220,000; P00352; Potency, µM (doses to about 75.3 µM), hits mostly inhibitors; Purified ALDH1A1, NADH fluorescence, propionaldehyde substrate; AID 1030; active = well fitted inhibition curve with a large enough effect, not every such curve was filed as active; inconclusive = small, poorly fitted or top-dose-only effect, or another doubt; inactive = no such curve, though single readings can be large or run the other way
Tau fibril FP – inhibitors of human tau fibril formation. P10636. Potency, µM (titrated, usually from 57.7 µM), actives largely listed as inhibitors. K18 P301L tau heparin fibrillization, Alexa594 FP, 6 h. hit rate 0.39% among 280,000; note: nearly all actives have a fitted effect of over 55% in size
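Human K18 P301L fragment (15 uM unlabeled plus 0.24 uM Alexa 594-labeled) in 100 mM sodium acetate pH 7 with compound, aggregation induced by 20 uM heparin for 6 hr at 37 C. ThT (30 uM) added for 1 hr, then Alexa 594 FP read.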
Tau fluor cs – counter-screen for tau fibril formation inhibitors; tau K18 P301L (four-repeat tau fragment) Alexa594 fluorescence, heparin fibrillization; AID 1463; hit rate 0.93% among 280,000; Potency, µM (doses to about 57.7 µM); note: nearly all actives have a fitted effect of over 55% in size
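Human K18 P301L tau (15 uM unlabeled plus 0.24 uM Alexa 594-labeled, final) in 100 mM sodium acetate pH 7 was mixed with compound and 20 uM heparin and incubated 6 hr at 37 C.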
HPGD block – HPGD (human) dehydrogenase inhibition; AID 894; Potency, µM, usual class: inhibitors; purified HPGD, NADH fluorescence kinetic, PGE2 substrate; P15428; hit rate 4.3% among 150,000; active = well fitted inhibition curve with a large enough effect, not every such curve was filed as active; inconclusive = small, poorly fitted or top-dose-only effect, or another doubt; inactive = no such curve, though single readings can be large or run the other way
Target sequence (P15428 whole entry, looked up): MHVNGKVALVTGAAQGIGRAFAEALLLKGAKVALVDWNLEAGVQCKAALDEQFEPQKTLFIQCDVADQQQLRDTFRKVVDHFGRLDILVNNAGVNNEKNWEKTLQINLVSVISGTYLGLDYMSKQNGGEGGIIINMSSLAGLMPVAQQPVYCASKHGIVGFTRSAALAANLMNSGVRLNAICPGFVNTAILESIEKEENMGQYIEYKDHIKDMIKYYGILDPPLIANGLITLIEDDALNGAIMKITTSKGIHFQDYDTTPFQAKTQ
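20 nM HPGD preincubated 15 min at room temperature with compound in 50 mM Tris-HCl pH 8, 0.01% Tween 20. Started with 1 mM NAD+ and 30 uM prostaglandin E2; NADH fluorescence (360/450 nm) read 5 times over 30-s intervals, last minus first.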
A number is an active result; – = inactive; ? = inconclusive; · = not tested or not shown; [ ] = remark or other dose. An excerpt weighted towards active compounds, which were near 9.5% of everything screened. Unless noted, calls come from the whole dose curve; as a rule, active = well fitted curve in the direction sought with a large enough effect; inconclusive = small, poorly fitted or top-dose-only effect, or another doubt; inactive = no such curve, though single readings can be large; an effect the other way counts as inactive or inconclusive.

SMILES	Tau ThT inhib	NPSR antag	ALDH1A1 block	Tau fibril FP	Tau fluor cs	HPGD block
CC(=O)c1cn(Cc2ccccc2C#N)c2ccccc12	–	–	25µM	–	–	·
Oc1ccc(/C=N/NP(=S)(c2ccccc2)c2ccccc2)cc1O	?	?	–	–	14µM[quencher]	–
CCn1c(O)c(C(=O)CC2NCCc3ccccc32)c(=O)n(CC)c1=S (centres undefined)	?	–	1.3µM	–	–	–
O=S(=O)(NCCO)c1cc[c]([Sb])cc1	·	·	–[13.5 µM]	·	·	–
O=P(Nc1ccccc1)(Nc1ccccc1)Oc1ccc(Cl)cc1	–	–	–	–	–	5.6µM
O=C1NC(=O)C(=Cc2ccc(Oc3ccc([N+](=O)[O-])cc3)cc2)C(=O)N1	13µM	–	?	?	–	·
CC(=O)C1=C(O)[C@@H]2[C@@H]3c4c[nH]c5cccc(c45)C[C@@H]3C(C)(C)N2C1=O	–	·	?	–	–	–
CCN1CCN(c2ccc(N)c(C)c2)CC1	–	–	–	–	–	·
C[C@@H]1CC[C@@H]2N(C1)C[C@H]1[C@@](O)([C@H](O)C[C@]3(O)[C@H]4CC[C@H]5[C@]6(O)O[C@]4(C[C@]13O)[C@@]5(C)CC[C@@H]6O)[C@@]2(C)O	·	·	–[13.5 µM]	·	·	–
CN1C(=O)C(=Cc2ccccc2OCc2ccc(C(=O)O)cc2)C(=O)N(C)C1=O	?	–	–	–	–	·
COc1ccc(/C=C2/C(=O)NC(=S)N(C3CC3)C2=O)cc1CN1C(=O)c2ccccc2C1=O	?	–	20µM	–	–	14µM
O=C(CC[N+](=O)[O-])OCC1OC(O)C(OC(=O)CC[N+](=O)[O-])[C@@H](OC(=O)CC[N+](=O)[O-])C1OC(=O)CC[N+](=O)[O-] (some centres undefined)	?	·	–	?	–	–
ClC(Cl)=C(Cl)Cl	·	·	–	·	·	–
COC(=O)c1ccc(N2CCN(C)CC2)c([N+](=O)[O-])c1	–	–	–	–	–	·
CC(C)CNCCc1ccccn1	·	·	–[13.5 µM]	·	·	–
CC(C)C(=O)c1cn(Cc2ccccc2C#N)c2ccccc12	–	–	–	–	–	–
C=C(C)C(=O)CP(=O)(OCC)OCC	–	·	–	–	–	–
C=C/C(=C/C(=O)C[C@H](C)C[C@@H](C)CC[C@H](O)[C@H](C)C(=O)C[C@@H](O)[C@H](C)[C@@H](C)OC(=O)C[C@@H](O)C1=C(C)C(=O)OC1=O)CC	–[11.5 µM]	·	?	–[11.6 µM]	–[11.6 µM]	2.8µM
COc1cc(C=C2C(=O)NC(=O)NC2=O)ccc1OCc1ccc([N+](=O)[O-])cc1	?	–	15µM	?	–	·
COC(=O)C12CC3=CC(CC3=O)Cc3ccccc3[C@@H]1CNC2=O (some centres undefined)	–	·	–	–	–	–
CN(C)c1ccc(/C=C2/C(=O)NC(=O)N(Cc3ccco3)C2=O)cc1	?	–	1µM	–	–	10µM
NCC(N)C(=O)c1ccccc1 (centres undefined)	–	·	?	–	–	–
O=C1NC(=O)N(c2ccc(Cl)cc2)C(=O)/C1=C/c1coc2ccc(O)cc2c1=O	?	–	·	–	–	·
Cc1ccc(OCC(=O)N2CCN(Cc3ccc4c(c3)OCO4)CC2)cc1	–	–	25.1µM	–	–	·
CN=C=O	·	·	–	·	·	–
SMILES	Tau ThT inhib	NPSR antag	ALDH1A1 block	Tau fibril FP	Tau fluor cs	HPGD block
COc1ccc(N2C(=O)CS(=O)C(c3ccccc3)C2=O)cc1 (centres undefined)	?	–	1.1µM	?	–	·
c1cc2c(cc1[C@H]1OC[C@@H]3[C@H]1CO[C@H]3c1ccc3c(c1)OCO3)OCO2	?	·	–	–	?	–
CCN(CC)c1ccc(/C=C2/C(=O)NC(=O)N(Cc3ccco3)C2=O)cc1	?	?	0.56µM	?	–	10µM
CN(C)c1ccc(/C=C2\C(=O)NC(=O)N(CCc3ccc(F)cc3)C2=O)cc1	·	–	·	–	–	·
Cc1ccc(C2(c3ccc(C)c(O)c3C)CCN(C)CC2)c(C)c1O	·	·	–[13.5 µM]	·	·	–
O=[N+]([O-])c1cc(F)c(N2CCCCCC2)cc1N1CCNCC1	?	–	7.1µM	–	–	·
